# Data taken from PubChem BioAssay (NCATS).
# Where “and” joins values, the source holds several entries; their conditions need not be identical. Identical values can stand only once. Results filed as inconclusive are left out. Entries that show only a call come without a potency. Calls of active or inactive are those of the source. Unless noted, calls come from the whole dose curve; as a rule, active = well fitted inhibition curve with a large enough effect; inconclusive = small, poorly fitted or top-dose-only effect; inactive = flat fitted curve, though single readings scatter.
# Key:
# [1] = molecular target: Voltage-gated inwardly rectifying potassium channel KCNH2 (Homo sapiens) (UniProt Q12809); assay: qHTS Assay for Small Molecule Inhibitors of the Human hERG Channel Activity (AID 588834);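 note: lower thallium flux fluorescence means stronger hERG block; nearly all actives have a fitted effect of over 50% in size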; note: potency is the fitted concentration of half-maximal effect
# Summary of the method: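 Step 1: BacMam hERG transduction of U2OS, 4 hrs RT. Step 2: overnight 37 °C, plate 2000 cells/well, 4 hr. Step 3: FluxOR load, compound 10 min, stimulate, read fluorescence.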
# [2] = molecular target: Vitamin D3 receptor (Homo sapiens) (UniProt P11473); assay: qHTS assay for small molecule antagonists of vitamin D receptor signaling (AID 588541; calls by dose curve;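 note: receptor activated by calcitriol during compound treatment; series mostly up to about 77 µM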)
# Summary of the method: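 VDR-UAS-bla HEK293T cells in 2% charcoal-stripped FBS were stimulated with 1-alpha,25-dihydroxyvitamin D3 (3 nM final) plus compound for 16 h at 37 C. The beta-lactamase CCF4 readout was normalized to 50 nM agonist and DMSO, and Hill fits gave IC50.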
# [3] = molecular target: Vitamin D3 receptor (Homo sapiens) (UniProt P11473); assay: qHTS assay for small molecule agonists of vitamin D receptor signaling (AID 588543; calls by dose curve)
# Summary of the method: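 Reporter cells (HEK293T, VDR-UAS-bla) were seeded in medium with 2% charcoal-stripped serum and incubated 5 h, then compounds in concentration series were added for 16 h at 37 °C. Stimulation was scaled between DMSO basal and 50 nM 1α,25-dihydroxyvitamin D3.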
# [4] = qHTS assay for small molecule agonists of retinoid X receptor alpha signaling (AID 588544; calls by dose curve); details: HEK293T RXRa-UAS-bla, beta-lactamase reporter, 18 h; 530 nm emission
# [5] = molecular target: Retinoic acid receptor RXR-alpha (Homo sapiens) (UniProt P19793); assay: as above
# [6] = molecular target: Thyroid hormone receptor beta (Homo sapiens) (UniProt P10828); assay: qHTS assay for small molecule agonists of thyroid hormone receptor beta signaling (AID 588545; calls by dose curve)
# Summary of the method: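 Beta-lactamase reporter activity under TR response element control is measured in HEK 293 cells after 18 hrs compound exposure. Signal is ratiometric CCF4 fluorescence, 460/530 nm.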
# [7] = qHTS assay for small molecule antagonists of retinoid X receptor alpha signaling (AID 588546; active = well fitted inhibition curve with a large enough effect in the signal ratio, with a control signal flat, not every such curve was filed as active; the % refers to the signal ratio;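 note: cells stimulated with 9-cis-retinoic acid as agonist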); details: HEK293T RXRa-UAS-bla, beta-lactamase ratio, antagonist mode; measured here: W530 green channel, cytotoxicity proxy
# Summary of the method: (§1)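 Beta-lactamase reporter inhibition, read as CCF4 fluorescence ratio (ex 405, em 460/530 nm) after 2 h at RT. HEK293T UAS-bla cells, 2500/well, were stimulated with 9-cis-RA at 500 or 100 nM final alongside test compound for 18 h at 37 C.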
# [8] = molecular target: Retinoic acid receptor RXR-alpha (Homo sapiens) (UniProt P19793); assay: as above; details: HEK293T RXRa-UAS-bla, beta-lactamase ratio, antagonist mode
# Summary of the method: as §1
# Sequence of Voltage-gated inwardly rectifying potassium channel KCNH2 (Homo sapiens) (Q12809 whole entry, looked up): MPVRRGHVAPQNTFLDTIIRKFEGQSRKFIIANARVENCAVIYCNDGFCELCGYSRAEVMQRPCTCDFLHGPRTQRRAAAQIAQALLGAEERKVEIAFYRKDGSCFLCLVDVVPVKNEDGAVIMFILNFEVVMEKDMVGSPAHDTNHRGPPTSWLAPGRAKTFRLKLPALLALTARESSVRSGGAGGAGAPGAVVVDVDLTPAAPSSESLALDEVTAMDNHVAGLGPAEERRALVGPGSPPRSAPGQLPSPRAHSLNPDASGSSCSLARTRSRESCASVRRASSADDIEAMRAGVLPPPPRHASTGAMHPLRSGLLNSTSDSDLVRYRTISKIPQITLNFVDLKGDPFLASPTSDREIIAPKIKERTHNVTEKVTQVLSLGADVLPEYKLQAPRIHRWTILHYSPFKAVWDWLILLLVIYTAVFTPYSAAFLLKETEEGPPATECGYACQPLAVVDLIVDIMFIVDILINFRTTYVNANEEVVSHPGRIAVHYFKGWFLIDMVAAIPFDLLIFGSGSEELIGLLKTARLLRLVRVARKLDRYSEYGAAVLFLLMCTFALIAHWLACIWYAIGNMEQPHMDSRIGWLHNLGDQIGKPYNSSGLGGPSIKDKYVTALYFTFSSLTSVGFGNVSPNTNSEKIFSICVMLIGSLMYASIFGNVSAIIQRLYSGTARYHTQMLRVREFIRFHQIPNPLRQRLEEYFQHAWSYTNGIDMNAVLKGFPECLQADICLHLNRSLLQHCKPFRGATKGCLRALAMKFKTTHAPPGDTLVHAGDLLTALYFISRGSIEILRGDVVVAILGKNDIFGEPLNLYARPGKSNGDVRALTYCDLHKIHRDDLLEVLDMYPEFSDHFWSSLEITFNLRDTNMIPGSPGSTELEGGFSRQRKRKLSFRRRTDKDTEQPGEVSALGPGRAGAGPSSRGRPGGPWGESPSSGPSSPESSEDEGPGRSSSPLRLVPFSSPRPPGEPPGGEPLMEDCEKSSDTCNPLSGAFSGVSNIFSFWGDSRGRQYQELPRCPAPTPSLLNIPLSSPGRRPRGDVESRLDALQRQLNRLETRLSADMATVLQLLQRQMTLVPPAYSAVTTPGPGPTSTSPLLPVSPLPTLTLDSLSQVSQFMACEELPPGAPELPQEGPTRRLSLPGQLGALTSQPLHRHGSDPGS
# Sequence of Vitamin D3 receptor (Homo sapiens) (P11473 whole entry, looked up): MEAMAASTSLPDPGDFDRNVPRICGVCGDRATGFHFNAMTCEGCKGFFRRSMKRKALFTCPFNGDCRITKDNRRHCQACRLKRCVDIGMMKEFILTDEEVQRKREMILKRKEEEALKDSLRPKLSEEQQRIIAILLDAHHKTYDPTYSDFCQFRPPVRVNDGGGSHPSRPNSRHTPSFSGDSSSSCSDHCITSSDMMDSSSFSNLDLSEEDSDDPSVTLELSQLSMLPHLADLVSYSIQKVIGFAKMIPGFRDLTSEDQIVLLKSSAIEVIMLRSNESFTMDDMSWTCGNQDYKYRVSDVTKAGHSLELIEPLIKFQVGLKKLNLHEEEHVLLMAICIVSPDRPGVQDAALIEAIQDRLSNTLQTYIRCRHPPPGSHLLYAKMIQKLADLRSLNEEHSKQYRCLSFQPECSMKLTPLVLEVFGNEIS
# Sequence of Retinoic acid receptor RXR-alpha (Homo sapiens) (P19793 whole entry, looked up): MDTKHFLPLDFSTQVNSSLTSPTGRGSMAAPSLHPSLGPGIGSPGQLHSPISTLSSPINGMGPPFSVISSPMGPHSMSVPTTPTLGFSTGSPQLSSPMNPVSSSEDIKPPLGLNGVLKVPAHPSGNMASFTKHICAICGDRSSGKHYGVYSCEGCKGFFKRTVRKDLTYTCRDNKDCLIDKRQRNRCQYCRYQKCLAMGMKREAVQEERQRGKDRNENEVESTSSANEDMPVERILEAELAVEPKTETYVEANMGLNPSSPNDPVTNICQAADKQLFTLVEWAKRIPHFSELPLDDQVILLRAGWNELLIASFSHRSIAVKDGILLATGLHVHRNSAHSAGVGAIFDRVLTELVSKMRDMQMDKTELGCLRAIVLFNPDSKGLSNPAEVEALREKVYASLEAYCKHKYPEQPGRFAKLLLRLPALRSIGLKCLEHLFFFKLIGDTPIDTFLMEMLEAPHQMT
# Sequence of Thyroid hormone receptor beta (Homo sapiens) (P10828 whole entry, looked up): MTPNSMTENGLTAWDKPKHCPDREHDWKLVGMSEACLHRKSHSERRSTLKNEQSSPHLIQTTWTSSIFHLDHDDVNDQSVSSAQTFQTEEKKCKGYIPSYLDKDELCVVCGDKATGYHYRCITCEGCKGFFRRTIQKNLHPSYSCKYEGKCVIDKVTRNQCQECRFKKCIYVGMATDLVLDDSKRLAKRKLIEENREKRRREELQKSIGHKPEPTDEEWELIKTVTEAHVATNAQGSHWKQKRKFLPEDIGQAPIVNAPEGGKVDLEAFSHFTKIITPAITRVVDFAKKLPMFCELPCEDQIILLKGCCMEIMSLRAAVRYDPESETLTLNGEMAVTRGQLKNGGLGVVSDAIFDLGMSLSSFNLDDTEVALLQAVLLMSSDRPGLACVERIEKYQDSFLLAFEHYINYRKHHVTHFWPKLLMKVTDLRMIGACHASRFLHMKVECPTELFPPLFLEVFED
smiles,measurement,setting,value
NC(=O)c1cc[n+](CC2=C(C(=O)O)N3C(=O)[C@@H](NC(=O)C(c4ccccc4)S(=O)(=O)[O-])[C@H]3SC2)cc1 (stereo partly specified),Potency,[1],inactive
C[N+]1(C)[C@@H]2CC(OC(=O)C(O)(c3cccs3)c3cccs3)C[C@H]1[C@@H]1O[C@@H]12 (stereo partly specified),Potency,[1],inactive
CN(C)CCC(O)(c1ccccc1)c1ccccc1Cl (stereo unspecified),Potency,[1],3.16 µM (active)
C=Cc1ccc(S(=O)(=O)O)cc1,Potency,[1],inactive
CCCCC,outcome,[2],inactive
same,outcome,[3],inactive
same,max response,[4],-1.8%
same,outcome,[5],inactive
same,outcome,[6],inactive
same,max response,[7],-4.57%
same,max response,[8],3.28% (inactive)
same,Potency,[1],inactive
O=C(CO)[C@@H](O)[C@H](O)[C@@H](O)C(=O)O,Potency,[1],inactive
C=C(C)C1CC=C(C)CC1 (stereo unspecified),outcome,[2],inactive
same,outcome,[3],inactive
same,max response,[4],2.14%
same,outcome,[5],inactive
same,max response,[7],0.388% and 6.57%
same,max response,[8],2.38% (inactive) and 15.2% (inactive)
CCC(Oc1ccccc1)C(=O)N[C@@H]1C(=O)N2[C@@H]1SC(C)(C)[C@@H]2C(=O)O (stereo partly specified),Potency,[1],inactive
CC(=O)N[C@@H]([C@@H](O)[C@H](O)[C@H](O)CO)[C@@H](O)CC(=O)C(=O)O,Potency,[1],inactive
CSCCC(N)C(=O)O (stereo unspecified),Potency,[1],inactive
COc1ccc2c(c1)OC(C)(C)C(c1ccccc1)C2c1ccc(OCCN2CCCC2)cc1 (stereo unspecified),Potency,[1],10 µM (active)
C#C[C@]1(O)CC[C@H]2[C@@H]3CCC4=C(CCC(=O)C4)[C@H]3CC[C@@]21C,Potency,[1],inactive
NCC[C@H](O)C(=O)N[C@@H]1C[C@H](N)[C@@H](O[C@H]2O[C@H](CN)CC[C@H]2N)[C@H](O)[C@H]1O[C@H]1O[C@H](CO)[C@@H](O)[C@H](N)[C@H]1O,Potency,[1],inactive
COc1ccc2c(=O)c(C)c(-c3ccccc3)oc2c1CN(C)C,Potency,[1],inactive
